A selection: hits, their analogues and other compounds. The true share with any hit is near 12%.
Shiga toxin inh: A qHTS for Small Molecule Inhibitors of Shiga Toxin; Vero cells, Shiga toxin protein synthesis inhibition reporter; 9.2% of 290,000 active; inhibition, % at 38.7 µM; AID 2315, 2010; in the data active means inhibition mostly above about 28%, no sharp cut-off; inactive means mostly below about 43%; further: 0% is about no effect
CHX counter: Cycloheximide Counterscreen for Small Molecule Inhibitors of Shiga Toxin; cell reporter, cycloheximide protein synthesis inhibition counterscreen; max response, %; 12% of 300,000 active; AID 2314, 2010; in the data active means max response mostly above about 13%, no sharp cut-off; inactive means mostly below about 14%; further: read at 38.3 µM for the half of the compounds with a filed dose; 0% is about no effect
SARS PLP yeast: qHTS of Yeast-based Assay for SARS-CoV PLP; S. cerevisiae expressing SARS-CoV PLpro, growth rescue; Potency, µM (doses to about 32.9 µM), for the others: at the highest dose activity, positive = growth rescue, actives largely listed as activators; 0.19% of 330,000 active; AID 485353, 2010; further: potency means the concentration at half of the fitted maximal effect; 0% is about no effect; nearly all actives have a fitted effect of over 55% in size
NS1 function inh: qHTS Assay for Inhibitors of Influenza NS1 Protein Function; Potency, µM (highest dose often 46.1 µM), for inactives: top-dose activity, positive = more growth; 0.4% of 270,000 active; further: potency means the concentration at half of the fitted maximal effect; actives are rising curves; nearly all actives have a fitted effect of over 50% in size
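Compounds were scored for reversing the slow growth caused by influenza A NS1 in S. cerevisiae, measured by optical density at 600 nm. Assay medium contained 2% galactose at pH 6.0; NS1-free yeast of the same strain were the positive control.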
* hit, by the source's call; u = inconclusive; x = no result shown; + = active, no number; ! = repeats disagree. Unless noted, the call rests on the fitted dose curve.

SMILES	Shiga toxin inh	CHX counter	SARS PLP yeast	NS1 function inh
O=C(COc1ccc(Cl)cc1Cl)Nc1cccnc1	86.3*	45.5*	-7.0%	x
CCn1c(Cc2ccccc2)nnc1SCC(=O)N1CCCC1=O	-6.5	1.0	2.7%	-5.5%
Cc1ccc(-c2nc3ccccc3[nH]2)s1	63.9*	52.5*	-27.8%	-88.8%
c1ccc(CNCC2COc3ccccc3O2)cc1 (stereo not drawn)	49.2*	2.2	5.2%	-2.2%
COC(=O)C1=C(C)N(C)C(=O)NC1c1c(OC)ccc2ccccc12 (stereo not drawn)	4.1	-5.3	9.4%	5.3%
CCOC(=O)c1c(NC(=S)NC(C)=O)sc(C)c1C	-2.6	-2.3	10.6%	2.0%
COc1ccc(C(=O)N/N=C/c2cccc3cccnc23)cc1	-4.4	-2.5	-10.7%	-51.4%
CCOC(=O)/C(=C/C=C/c1ccccc1)NC(=O)c1ccccc1	6.5	6.9	-0.8%	-15.5%
O=C(Nc1cnc2ccccc2c1)N1CCCCC1	81.7*	50.7*	-1.3%	-10.8%
O=C(c1cnn(-c2ccccc2)c1)c1ccccc1O	75.1*	69.8*	-13.4%	6.7%
O=C(Cn1cnc2sc3c(c2c1=O)CCCC3)NCC(=O)Nc1c(F)cccc1F	3.0	-1.5	3.1%	u
c1ccc(COc2cncc(-c3cccnc3)c2)cc1	x	x	2.9%	x
COc1ccc2oc(=O)c(-c3csc(Nc4cccc(O)c4)n3)cc2c1	58.4*	47.8*	-78.6%	9.9%
CCCCOc1ccc(C(=O)NNC(=O)C2C3C=CC(C3)C2C(=O)O)cc1 (stereo not drawn)	17.8	10.5*	8.1%	25.8%
O=C(Oc1ccc2c(c1)OCO2)c1cccs1	40.1*	27.1*	0.8%	-6.7%
O=S(=O)([N-]c1nc2ccccc2nc1-[n+]1ccc(-c2ccncc2)cc1)c1ccccc1	92.0*	33.6*	-0.1%	x
O=C1CCC(C(=O)NC2(C(=O)NC3CCCCC3)CCCCC2)N1 (stereo not drawn)	-16.2	-1.3	8.6%	-2.4%
Cc1nc(Br)c(Br)c(C)c1Br	18.1	-1.3	-1.4%	u
Cc1cc2cc3c(cc2nc1SCC(=O)N1c2ccccc2CC1C)OCO3 (stereo not drawn)	-3.7	0.2	-23.7%	25.4%
CC(C)c1nc(SCC(=O)N2CC(=O)Nc3ccccc32)c2ccccc2n1	-16.8	-1.7	-0.7%	-3.6%
Cc1ccc(S(=O)(=O)N2CCCOC2CNC(=O)C(=O)NCc2ccccc2C)cc1 (stereo not drawn)	-6.7	-2.2	1.3%	3.3%
C=CC(c1ccccc1)C(C(=O)c1ccccc1)N(C)C (stereo not drawn)	4.6	-4.7	1.2%	x
CCc1ccc(C2=NN(CCC(=O)NCc3cccs3)C(=O)CC2)cc1	16.2	9.8	1.4%	x
O=c1c2ccccc2nnn1CSc1ccccc1	91.7*	45.0*	-15.0%	-2.0%
COc1ccc(CCNc2nc(-c3ccc(F)cc3)c(CC(=O)O)s2)cc1OC	-7.4	-2.5	-1.3%	0.8%
SMILES	Shiga toxin inh	CHX counter	SARS PLP yeast	NS1 function inh
COC(=O)c1ccc(CSCc2ccc(C#N)cc2)cc1	75.0*	43.0*	-0.2%	-6.8%
O=C(O)CCC(=O)c1ccc2c(c1)OCCO2	9.8	7.9	-7.5%	u
Cc1ccc(C)c(OCC(=O)N/N=C/c2c(C)nn(-c3ccccc3)c2Cl)c1C	-2.1	-3.4	-1.2%	0.6%
Nc1nc(-c2ccccn2)nc(N)c1Cc1ccccc1F	78.3*	38.4*	26.2%	x
COc1ccccc1/C=C/C1(C(=O)NC2CCCC2)CC(=O)N1c1ccccc1 (stereo not drawn)	17.5	0.3	1.7%	-1.2%
Cc1ccc2nc(/C=C/c3cccc(F)c3)ccc2c1	89.8*	64.9*	1.6%	-5.6%
Cc1ccc(NC(=O)CNC(=O)c2ccco2)cc1	47.9*	33.4*	2.3%	2.6%
Cc1cccc(NC(=O)Cc2noc3ccccc23)c1	73.8*	48.5*	4.3%	11.0%
CNC(=S)N/N=C/c1cn(CCOc2ccccc2OC)c2ccccc12	-6.4	8.6	u	24.0%
C=CCOc1ccc(/C=N/NC(=O)CC(=O)NC2CCCCC2)cc1	-6.6	-3.9	-2.6%	1.4%
O=C(N/N=C/C(Br)=C/c1ccccc1)c1cccs1	122.5*	63.1*	-4.1%	-45.3%
CSc1nc(=NC(C)=O)ss1	68.4*	32.6*	-2.9%	-37.7%
O=C(O)Cc1ccc(N=Nc2c(O)c(C(=O)O)cc3ccccc23)cc1	132.8*	56.0*	-1.4%	15.8%
CCOc1ccc(N=C(NN)c2ccc3ccccc3n2)cc1	31.0*	43.8*	-1.1%	5.1%
CCN(C(=S)Nc1ccc(Oc2ccccc2)cc1)c1ccccc1	-7.9	1.3	14.5%	-5.2%
O=C1c2cccc3c(N4CCCCC4)ccc(c23)C(=O)N1c1cccc(O)c1	89.8*	60.8*	0.2%	3.7%
Cc1[nH]c2ccc(C(=O)NC3CCC(C)CC3)cc2c1C (stereo not drawn)	58.3*	26.2*	7.7%	9.4%
CCC(=O)Nc1ccc(NC(=O)c2cc3ccccc3o2)c(OC)c1	33.7*	26.9*	-3.1%	18.8%
COC(=O)[C@]1(Cc2ccccc2)N[C@H](CN(C)C(=O)COc2ccccc2)[C@@H]2C(=O)N(C)C(=O)[C@@H]21	x	x	5.4%	x
CCOC(=O)N/N=C/c1cn(CCCOc2ccccc2)c2ccccc12	66.1*	45.7*	22.7%	13.5%
CCN(CC(=O)Nc1cc(Cl)ccc1C)C(=O)CCOc1ccccc1C	-6.3	-1.9	-1.8%	0.8%
O=c1[nH]c(=S)n(C2CC2)c(O)c1C=Nc1ccc2c(c1)OCO2	36.9	13.8*	-0.2%	8.2%
Cc1cc(/C=C2/NC(=S)NC2=O)c(C)n1-c1cccnc1	50.8*	37.2*	0.3%	x
O=C1c2ccccc2C(=O)N1Cc1ccc2c(c1)OCO2	-17.8	7.7	-6.2%	-27.0%
CCn1cc(Br)c(C(=O)Nc2ccc(F)c(Cl)c2)n1	73.4*	53.5*	-7.6%	-52.8%
SMILES	Shiga toxin inh	CHX counter	SARS PLP yeast	NS1 function inh
COC(=O)C(=O)C/C(=N/Nc1ncnc2ccccc12)c1ccc(Cl)cc1	86.1*	27.0*	20.4%	20.9%
Nc1nnc(SCCOc2ccccc2)s1	26.6*	16.6*	0.9%	5.9%
CS(=O)(=O)Cc1cccc(C(=O)NC2CCSc3ccccc32)c1 (stereo not drawn)	17.2	9.6	5.9%	u
COCCNC(=S)N/N=C1\CC(C)CC(C)(C)C1 (stereo not drawn)	-12.5	-1.7	-0.2%	x
CCOC(=O)NC1(Nc2ccc(C)cc2)Oc2ccccc2O1	46.4*	55.1*	1.4%	10.5%
Cc1ccc(NC(=O)C2COc3ccccc3O2)cc1 (stereo not drawn)	105.4*	35.0*	-3.7%	-24.0%
COc1ccccc1-c1cc(C(F)(F)F)nc(S(=O)(=O)CCCC(=O)Nc2cc(C)on2)n1	-7.0	-3.7	2.9%	1.8%
O=C(Nc1cc2c(cc1Br)OCCO2)c1cccnc1	65.9	24.0*	3.1%	u
O=C(O)c1ccc(/C=N/n2cc(-c3ccccc3)[nH]c2=S)cc1	-1.4	0.6	1.6%	7.3%
CCOC(=O)CN(C)C(=O)C1CC(CO[Si](C)(C)C(C)(C)C)=CN1C(=O)OC(C)(C)C (stereo not drawn)	3.5	7.4	x	x
COC(=O)c1ccc(C2c3[nH]c4ccccc4c3C[C@H]3C(=O)N(C)CC(=O)N23)cc1 (stereo partly drawn)	-3.7	-4.2	3.2%	-3.0%
O=C(Nc1ccc2c(c1)OCO2)c1cccc(F)c1	75.1*	34.3*	x	-62.8%
O=C(Nc1ccc(Cl)cc1Cl)C1=Cc2ccccc2OC1	67.6*	53.5*	-0.7%	-5.9%
